According to PubChem BioAssay (NCATS):
Inconclusive results are not listed. Unmarked numbers belong to inactive results. Active and inactive are the calls of the source. Calls come from the whole dose curve; as a rule, active = well fitted curve in the direction sought with a large enough effect in the repeat runs; inconclusive = weak or mixed curves; inactive = no such curve, though single readings can be large; an effect the other way counts as inactive or inconclusive.

The compounds below were run against Cytochrome P450 2D6 (Homo sapiens) (UniProt P10635) (assay: Cytochrome P450 family 2 subfamily D member 6 (CYP2D6) small molecule antagonists: luciferase biochemical (cell-free) qHTS assay (AID 1645840)). Conditions: P450-Glo CYP2D6 enzyme, luciferin luminescence, 1 h; series mostly up to 57.4 µM; activity change, negative = inhibition: at the top concentration.
Procedure, shortened: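 P450-Glo CYP2D6 system: proluciferin substrate converted by enzyme to luciferin, read by luminescence proportional to activity. Enzyme-substrate mix with compound 10 min at room temperature, then NADPH regeneration 1 h before detection reagent.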
% is set by controls: 0 for no effect and ±100 for the full control effect; potency is the fitted concentration of half-maximal effect.
Note: nearly all actives have a fitted effect of over 55% in size.

Chain of Cytochrome P450 2D6 (Homo sapiens) (P10635 whole entry, looked up): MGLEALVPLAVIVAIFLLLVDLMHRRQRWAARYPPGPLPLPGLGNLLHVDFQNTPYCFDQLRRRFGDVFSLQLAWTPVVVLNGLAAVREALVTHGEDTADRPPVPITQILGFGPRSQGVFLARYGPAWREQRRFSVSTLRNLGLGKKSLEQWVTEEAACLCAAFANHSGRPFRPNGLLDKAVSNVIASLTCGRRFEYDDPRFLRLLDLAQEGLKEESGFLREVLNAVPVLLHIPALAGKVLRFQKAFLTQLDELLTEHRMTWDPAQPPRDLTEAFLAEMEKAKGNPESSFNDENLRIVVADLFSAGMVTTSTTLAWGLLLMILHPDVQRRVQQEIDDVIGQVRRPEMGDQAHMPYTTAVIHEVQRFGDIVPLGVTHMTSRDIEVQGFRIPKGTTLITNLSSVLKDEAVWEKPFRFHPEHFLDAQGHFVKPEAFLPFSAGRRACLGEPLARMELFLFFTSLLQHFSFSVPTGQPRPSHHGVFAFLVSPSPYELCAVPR

Row | SMILES | Potency | activity change, negative = inhibition
1 | COC(=O)N1CCC(n2ncc3c(N4CCOCC4)nc(-c4ccc(NC(=O)NC5CC5)cc4)nc32)CC1 | 16.9 µM (active) | –
2 | CC1=C(C(=O)OC2CCCCC2)C(c2ccc([N+](=O)[O-])cc2)C2=C(CC(C)(C)CC2=O)N1 (stereo not drawn) | 21.3 µM (active) | –
3 | CC(C)c1ccc(NC(=O)Cn2cnc3c2c(=O)n(C)c(=O)n3C)cc1 | – | -0.0062%
4 | O=C(Nc1cc(C(F)(F)F)cc(C(F)(F)F)c1)c1cnc(Cl)nc1C(F)(F)F | 19 µM (active) | –
5 | C=Cc1ccccc1 | – | -0.332%
6 | CN1CC(O)c2cc(N=NC(N)=O)c(O)cc21 (stereo not drawn) | – | -3.39%
7 | O=C(Nc1ccc(Cl)cc1)C1CCCN(C(=O)c2cccc(-c3ccco3)c2)C1 (stereo not drawn) | 13.5 µM (active) | –
8 | O=[N+]([O-])c1ccc(Oc2ccc(N=C=S)cc2)cc1 | – | 3.33%
9 | CCCCCCCCCCCCCCCC(=O)OC/C=C(C)/C=C/C=C(C)/C=C/C1=C(C)CCCC1(C)C | – | 5.17%
10 | CN[C@@H]1CCc2[nH]c3ccc(C(N)=O)cc3c2C1 | – | 31.9%
11 | CC(C)Oc1ccc(-c2cnc3c(-c4ccnc5ccccc45)cnn3c2)cc1 | – | -2.27%
12 | CCOC(=O)[C@H](CCc1ccccc1)N[C@H]1CCCN2CCC[C@@H](C(=O)O)N2C1=O | – | -0.997%
13 | Cc1nc(Nc2ccc(F)cc2)nc(N2CCc3ccccc3C2C)c1C (stereo not drawn) | 7.56 µM (active) | –
14 | CCCCC(=O)O | – | -3.25%
15 | C=CC(=O)N1CCCC(n2nc(-c3ccc(Oc4ccccc4)cc3)c3c(N)ncnc32)C1 (stereo not drawn) | 19 µM (active) | –
16 | CC1(S(=O)(=O)O)CC(=O)c2ccccc2C1=O (stereo not drawn) | 8.49 µM (active) | –
17 | CCC(=O)Oc1ccc2c(c1)CC[C@@H]1[C@@H]2CC[C@]2(C)[C@@H](OC(=O)CC)CC[C@@H]12 | – | -14%
18 | O=C(NCCCN1CCOCC1)c1cnn2c(-c3ccccc3)cc(-c3ccccc3)nc12 | – | -24%
19 | Cc1cc2occ(CN(C)CCN(C)Cc3cn(-c4cccc(C(F)(F)F)c4)c4ccccc34)c(=O)c2cc1C | 4.77 µM (active) | –
20 | CCCCCCCCCC(=O)O | – | 4.27%
21 | CCCCc1ccc(NS(=O)(=O)c2ccc(F)cc2)cc1 | 9.52 µM (active) | –
22 | COc1ccnc(CS(=O)c2nc3cc(OC(F)F)ccc3[nH]2)c1OC (stereo not drawn) | – | -24.7%
23 | C=C(C)[C@@H]1CC=C(COC(=O)NC(=O)c2ncn3c(=O)n(C)nnc23)CC1 | – | -12.1%
24 | COc1ccccc1S(=O)(=O)Nc1ccc2c(c1)CN(C)C(=O)N2 | – | -1.75%
25 | O=P(O)(O)OC(CO)CO | – | 9.01%

What follows are compounds tested against Cytochrome P450 2C9 (Homo sapiens) (UniProt P11712) (assay: Cytochrome P450 family 2 subfamily C member 9 (CYP2C9) small molecule antagonists: luciferase biochemical (cell-free) qHTS assay (AID 1645842)). Conditions: P450-Glo CYP2C9 enzyme assay, luciferin luminescence; series mostly up to 57.4 µM; activity change, negative = inhibition: at the top concentration.
Procedure, shortened: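 P450-Glo CYP2C9 system: proluciferin substrate with enzyme in mix containing 0.4% BSA, 10 min at room temperature, then NADPH regeneration solution added and incubated 1 h at 37C. Detection reagent stopped reaction; luminescence read after 20 min as RLU.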

Chain of Cytochrome P450 2C9 (Homo sapiens) (P11712 whole entry, looked up): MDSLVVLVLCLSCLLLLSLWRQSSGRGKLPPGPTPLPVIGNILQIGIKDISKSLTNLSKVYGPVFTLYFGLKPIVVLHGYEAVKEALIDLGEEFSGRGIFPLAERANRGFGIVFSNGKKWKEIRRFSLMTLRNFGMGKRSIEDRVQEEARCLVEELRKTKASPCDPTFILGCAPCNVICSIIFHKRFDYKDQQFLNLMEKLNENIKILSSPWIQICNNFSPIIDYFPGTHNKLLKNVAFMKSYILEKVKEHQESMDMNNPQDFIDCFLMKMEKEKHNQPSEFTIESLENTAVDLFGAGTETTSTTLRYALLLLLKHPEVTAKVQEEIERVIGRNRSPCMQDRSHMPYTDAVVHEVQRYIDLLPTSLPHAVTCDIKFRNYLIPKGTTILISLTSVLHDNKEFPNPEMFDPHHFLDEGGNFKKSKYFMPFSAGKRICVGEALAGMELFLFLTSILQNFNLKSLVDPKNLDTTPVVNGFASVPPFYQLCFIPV

Row | SMILES | Potency | activity change, negative = inhibition
26 | COC(=O)N1CCC(n2ncc3c(N4CCOCC4)nc(-c4ccc(NC(=O)NC5CC5)cc4)nc32)CC1 | 3.38 µM (active) | –
27 | CC1=C(C(=O)OC2CCCCC2)C(c2ccc([N+](=O)[O-])cc2)C2=C(CC(C)(C)CC2=O)N1 (stereo not drawn) | 12 µM (active) | –
28 | C=Cc1ccccc1 | – | 6.43%
29 | CN1CC(O)c2cc(N=NC(N)=O)c(O)cc21 (stereo not drawn) | – | -2.9%
30 | CNc1ccc([N+](=O)[O-])c(Nc2ccc3[nH]ncc3c2)n1 | 0.756 µM (active) | –
31 | O=C(Nc1ccc(Cl)cc1)C1CCCN(C(=O)c2cccc(-c3ccco3)c2)C1 (stereo not drawn) | 15.1 µM (active) | –
32 | O=[N+]([O-])c1ccc(Oc2ccc(N=C=S)cc2)cc1 | 16.9 µM (active) | –
33 | CCCCCCCCCCCCCCCC(=O)OC/C=C(C)/C=C/C=C(C)/C=C/C1=C(C)CCCC1(C)C | 13.5 µM (active) | –
34 | Cc1c(OCc2cccc(-c3ccc(C(=O)O)cc3)c2)cc2c(c1C)C(=O)C(C1CCCC1)C2 (stereo not drawn) | 19 µM (active) | –
35 | CCOC(=O)c1ccc(OCCC2CCN(c3ccc(C)nn3)CC2)cc1 | 19 µM (active) | –
36 | CN[C@@H]1CCc2[nH]c3ccc(C(N)=O)cc3c2C1 | – | -25%
37 | CCOC(=O)[C@H](CCc1ccccc1)N[C@H]1CCCN2CCC[C@@H](C(=O)O)N2C1=O | – | -27.3%
38 | Cc1ccnc(NC(=O)C(C)c2cccc(C(=O)c3ccccc3)c2)c1 (stereo not drawn) | 10.7 µM (active) | –
39 | Cc1nc(Nc2ccc(F)cc2)nc(N2CCc3ccccc3C2C)c1C (stereo not drawn) | 5.35 µM (active) | –
40 | CCS(=O)c1nc(-c2cccc(OCc3ccccc3)c2)cc(C(F)(F)F)n1 (stereo not drawn) | 10.7 µM (active) | –
41 | CCCCC(=O)O | – | -5.37%
42 | C=CC(=O)N1CCCC(n2nc(-c3ccc(Oc4ccccc4)cc3)c3c(N)ncnc32)C1 (stereo not drawn) | 3.79 µM (active) | –
43 | CC1(S(=O)(=O)O)CC(=O)c2ccccc2C1=O (stereo not drawn) | 16.9 µM (active) | –
44 | CCC(=O)Oc1ccc2c(c1)CC[C@@H]1[C@@H]2CC[C@]2(C)[C@@H](OC(=O)CC)CC[C@@H]12 | 15.1 µM (active) | –
45 | O=C(NCCCN1CCOCC1)c1cnn2c(-c3ccccc3)cc(-c3ccccc3)nc12 | 3.79 µM (active) | –
46 | Cc1cc2occ(CN(C)CCN(C)Cc3cn(-c4cccc(C(F)(F)F)c4)c4ccccc34)c(=O)c2cc1C | 21.3 µM (active) | –
47 | Cn1c(=O)c(F)c(Nc2ccc(I)cc2F)c2c(=O)n(CC(O)CO)cnc21 (stereo not drawn) | 9.52 µM (active) | –
48 | CCCCCCCCCC(=O)O | – | -2.97%
49 | CCCCc1ccc(NS(=O)(=O)c2ccc(F)cc2)cc1 | 1.69 µM (active) | –
50 | C=CC(=O)Nc1cccc(Nc2nc(Nc3ccc(OCCOC)cc3)ncc2F)c1 | 3.38 µM (active) | –
51 | C=C(C)[C@@H]1CC=C(COC(=O)NC(=O)c2ncn3c(=O)n(C)nnc23)CC1 | – | -1.11%
52 | O=C(Nc1ccccc1C(=O)Nc1ccc(CCO)cc1)c1ccc([N+](=O)[O-])cc1 | – | 4.22%
53 | O=P(O)(O)OC(CO)CO | – | 3.44%
